Screening results: PubChem, National Center for Advancing Translational Sciences (NCATS)
G9a inh: qHTS Assay for Inhibitors of Histone Lysine Methyltransferase G9a; Histone-lysine N-methyltransferase EHMT2 (Homo sapiens), Q96KQ7; 8.8% of 350,000 active; Potency, µM (top dose mostly 102 µM), hits mostly inhibitors; G9a H3K9 monomethylation, AlphaScreen, 2 h; also: nearly all actives have a fitted effect of over 75% in size
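G9a (20 nM) was preincubated 15 min with compound, then reacted 2 h at room temperature with 500 nM biotin-H3K9 peptide and 20 µM SAM. Monomethyl-H3K9 detected by AlphaScreen using anti-H3K9me1 antibody.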
CCT chaperon mod: High-Throughput Screening for Modulators of Cytosolic Chaperonin Activity. purified chaperonin ATPase assay, HTRF ADP detection, 30 min. activity change, % (test concentration not listed), hits read low. 0.3% of 360,000 active. AID 651819, 2012; in the data active = activity change below about -30%
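ATPase activity: ADP formed was measured by HTRF Transcreener (665/615 nm ratio) after 30 min at 37 deg C with 10 uM ATP. Compounds screened at one 76 uM concentration against 40 or 20 nM TRiC in Tris pH 7.4/KCl/MgCl2/DTT buffer.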
VDR inhibitor: Inhibitors of the vitamin D receptor (VDR): qHTS; 0.93% of 400,000 active; Potency, µM, hits mostly inhibitors; VDR-SRC2-3 peptide fluorescence polarization, 2 h
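Fluorescence polarization assay of small-molecule disruption of VDR binding to coregulator peptide SRC2-3. Compounds and controls pin-transferred, then read after 2 h incubation at ambient room temperature.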
Mm-Cpn inhibitor: Inhibitors of TCP-1 ring complex (TRiC) of Methanococcus maripaludis (MmCpn): qHTS; Chaperonin Mm-Cpn (Methanococcus maripaludis); purified Mm-Cpn ATPase, ADP Transcreener TR-FRET; Potency, µM (series often up to 76.9 µM), actives largely listed as inhibitors; 0.031% of 330,000 active; AID 504842, 2011; also: nearly all actives have a fitted effect of over 80% in size
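Eu-cryptate anti-ADP/ADP-d2 competition gives a ratio inversely related to ADP. Enzyme at 25 nM was pre-exposed to compound for 10 min, then given 10 uM ATP for 30 min, 37°C throughout.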
Sfp inh: qHTS Assay for Inhibitors of Bacillus subtilis Sfp phosphopantetheinyl transferase (PPTase). AID 1490, 2009. Potency, µM, hits mostly inhibitors. 3.5% of 310,000 active. Biochemical Sfp PPTase activity, qHTS;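 also: the enzyme is Sfp with the accession as filed and its product quenches rhodamine fluorescence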
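Step 1, compound plus 15 nM Sfp-PPTase, 15 min, room temperature. Step 2, add rhodamine-CoA (5 uM) and BHQ-2-YbbR (12.5 uM). Step 3, read 525/598 nm fluorescence at 0 and 30 min.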
PLK1 PBD block: qHTS for Inhibitors of PLK1-PDB (polo-like kinase 1 - polo-box domain): Primary Screen; Potency, µM, hits mostly inhibitors; Plk1 PBD binding of FITC phosphopeptide, fluorescence polarization; 2.8% of 360,000 active; Serine/threonine-protein kinase PLK1 (Homo sapiens), P53350; also: series mostly up to about 57 µM; nearly all actives have a fitted effect of over 65% in size
Target sequence (P53350 whole entry, looked up, the tested form may be a part): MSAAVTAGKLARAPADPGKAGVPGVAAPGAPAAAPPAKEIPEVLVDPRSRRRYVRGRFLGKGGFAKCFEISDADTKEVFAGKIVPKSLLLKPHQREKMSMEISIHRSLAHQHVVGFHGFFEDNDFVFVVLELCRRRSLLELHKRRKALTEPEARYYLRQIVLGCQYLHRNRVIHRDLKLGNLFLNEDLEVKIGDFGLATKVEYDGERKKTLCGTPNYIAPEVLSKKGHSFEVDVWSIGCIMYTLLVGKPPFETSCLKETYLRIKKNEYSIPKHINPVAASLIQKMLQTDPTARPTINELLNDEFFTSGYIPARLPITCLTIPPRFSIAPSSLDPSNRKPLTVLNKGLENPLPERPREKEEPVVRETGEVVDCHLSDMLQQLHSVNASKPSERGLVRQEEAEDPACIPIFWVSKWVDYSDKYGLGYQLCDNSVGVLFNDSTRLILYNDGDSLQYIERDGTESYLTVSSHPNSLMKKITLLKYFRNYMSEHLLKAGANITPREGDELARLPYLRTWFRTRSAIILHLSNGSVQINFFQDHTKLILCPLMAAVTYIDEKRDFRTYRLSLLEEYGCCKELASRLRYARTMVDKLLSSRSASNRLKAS
Numbers stand for hits; [ ] = dose if it differs, or a comment. Hits are enriched below; roughly 10% of the tested compounds scored in any of these assays. Unless noted, calls follow the shape of the dose curve; as a rule, active = well fitted curve in the direction sought with a large enough effect; inconclusive = small, poorly fitted or top-dose-only effect, or another doubt; inactive = no such curve, though single readings can be large; an effect the other way counts as inactive or inconclusive.

Screening O=C(NN1CCOCC1)c1sc2cccc(F)c2c1Cl returned G9a inh 28.2µM, CCT chaperon mod inactive, VDR inhibitor inactive, Mm-Cpn inhibitor inactive, Sfp inh inactive and PLK1 PBD block inactive.
Screening c1ccc(Cc2nn3c(-c4ccncc4)nnc3s2)cc1 returned G9a inh inconclusive, CCT chaperon mod inactive, VDR inhibitor inconclusive, Mm-Cpn inhibitor inactive, Sfp inh inconclusive and PLK1 PBD block 24µM.
`CC(=O)OCC1OC(n2cc(F)c(=O)[nH]c2=O)C(OC(C)=O)C1OC(C)=O` (configuration not stated) gave CCT chaperon mod inactive, VDR inhibitor inactive and PLK1 PBD block inactive.
`N#CC1=C(N)SC(N)=C(C#N)C1c1cccc(Oc2ccccc2)c1` gave G9a inh inconclusive, CCT chaperon mod inactive, VDR inhibitor inconclusive, Mm-Cpn inhibitor inconclusive, Sfp inh 28.2µM and PLK1 PBD block inactive.
For O=C(O)c1cc([N+](=O)[O-])c(NCCC2=CCCCC2)c([N+](=O)[O-])c1 the results were G9a inh 50µM, CCT chaperon mod inactive, VDR inhibitor inconclusive, Mm-Cpn inhibitor inactive, Sfp inh inactive and PLK1 PBD block inactive.
Screening COc1ccccc1-n1c(SCC(=O)Nc2ccc(F)cc2)nc2c(c1=O)SCC2 returned G9a inh 50µM, CCT chaperon mod inactive, VDR inhibitor inactive, Mm-Cpn inhibitor inactive, Sfp inh inactive and PLK1 PBD block inactive.
For O=C(CSc1nc2ccccc2n1Cc1ccccc1)N1CCN(c2ccc(F)cc2)CC1 the results were G9a inh inactive and VDR inhibitor inactive.
For COc1cc2c(cc1OC)C1(Nc3c-2c(-c2ccccc2)nn3-c2ccccc2)C(=O)Nc2ccccc21 (configuration not stated) the results were G9a inh 79µM, CCT chaperon mod inactive, VDR inhibitor inactive, Mm-Cpn inhibitor inactive, Sfp inh inactive and PLK1 PBD block inactive.
`Cc1cc(C)nc(SCC(=O)Oc2ccc3oc(=O)cc(C)c3c2)n1` gave G9a inh 50.1µM, CCT chaperon mod inactive, VDR inhibitor inactive, Mm-Cpn inhibitor inactive, Sfp inh inactive and PLK1 PBD block 26.7µM.
Screening O=C(O)C1CN(c2nc(Cl)ccc2[N+](=O)[O-])C1 returned G9a inh inconclusive, CCT chaperon mod inactive, VDR inhibitor inactive, Mm-Cpn inhibitor inactive, Sfp inh inactive and PLK1 PBD block inactive.
Screening COC(=O)Cc1[nH]n(-c2ccccc2)c(=O)c1C(C)=Nc1ccccc1 returned G9a inh 50µM, CCT chaperon mod inactive, VDR inhibitor inactive, Mm-Cpn inhibitor inactive, Sfp inh inactive and PLK1 PBD block inactive.
O=C1NC(=S)S/C1=C\c1cc(Cl)ccc1Cl was read as CCT chaperon mod inactive, VDR inhibitor inconclusive and PLK1 PBD block 21µM.
Screening CC(=O)N[C@@H](C=O)[C@@H](O)[C@H](O)[C@H](O)CO returned G9a inh inactive, VDR inhibitor inactive and Sfp inh inactive.
C=CCn1c(SCc2nc3ccccc3[nH]2)nnc1-c1ccncc1 was read as G9a inh inactive, CCT chaperon mod inactive, VDR inhibitor inactive, Mm-Cpn inhibitor inactive, Sfp inh inactive and PLK1 PBD block inactive.
`COc1cnc(-c2ccccn2)nc1Sc1ccccc1Cl` gave G9a inh inactive, CCT chaperon mod inactive, VDR inhibitor inactive, Mm-Cpn inhibitor inactive, Sfp inh inactive and PLK1 PBD block inactive.
For Cc1nc(N=Nc2cc([N+](=O)[O-])ccc2Cl)c(COP(=O)(O)O)c(C=O)c1O the results were VDR inhibitor 45µM and Sfp inh inactive.
Screening Cc1ccc(-n2c(C)cc(C(=O)CSc3nncs3)c2C)cc1 returned G9a inh inconclusive, CCT chaperon mod inactive, VDR inhibitor inactive, Mm-Cpn inhibitor inconclusive, Sfp inh inconclusive and PLK1 PBD block inactive.
CC(=O)N/C(=N\c1nc(C)cc(C)n1)Nc1ccc2ccccc2c1 was read as G9a inh 79µM, CCT chaperon mod inactive, VDR inhibitor inactive, Mm-Cpn inhibitor inactive, Sfp inh inactive and PLK1 PBD block inactive.
For O=C(Nc1ccc2c(c1)CCCN2C(=O)c1cccs1)c1ccc(F)c(F)c1 the results were G9a inh inactive and VDR inhibitor inactive.
COc1cccc(CCNC(=O)c2ccc(C#N)cc2)c1 was read as CCT chaperon mod inactive, VDR inhibitor inactive, Mm-Cpn inhibitor inactive, Sfp inh inactive and PLK1 PBD block inactive.
CCC(=O)NCc1cc(-c2nn(C)c(=O)c3ccccc23)ccc1C was read as G9a inh inactive, CCT chaperon mod inactive, VDR inhibitor inactive, Mm-Cpn inhibitor inactive, Sfp inh inactive and PLK1 PBD block inactive.
O=C(c1cc(-c2ccco2)nc2ccccc12)N1CCN(c2ccc(F)cc2)CC1 was read as G9a inh inconclusive, CCT chaperon mod inactive, VDR inhibitor inactive, Mm-Cpn inhibitor inactive, Sfp inh 25.1µM and PLK1 PBD block inactive.
For CCOCCOC(=O)c1[nH]c2c(c1C)C(=O)CC(c1ccc(N(C)C)cc1)C2 (configuration not stated) the results were G9a inh inconclusive, CCT chaperon mod inactive, VDR inhibitor inactive, Mm-Cpn inhibitor inactive, Sfp inh inactive and PLK1 PBD block inactive.
`O=C(NC(=S)Nc1cccc([N+](=O)[O-])c1)c1ccco1` gave G9a inh inactive, CCT chaperon mod inactive, VDR inhibitor inactive, Mm-Cpn inhibitor inactive, Sfp inh inconclusive and PLK1 PBD block inactive.
`CC(=O)N1CCCc2cc(S(=O)(=O)N(C)CC(=O)Nc3cccc(Cl)c3C)ccc21` gave G9a inh inactive and VDR inhibitor inactive.
`COc1ccc(N2CCN(C(=O)CSc3ccccc3N)CC2)cc1` gave G9a inh inconclusive, CCT chaperon mod inactive, VDR inhibitor inactive, Mm-Cpn inhibitor inactive, Sfp inh inactive and PLK1 PBD block 24µM.
CN1/C(=C\C(=O)c2cccnc2)C(C)(C)c2ccccc21 was read as G9a inh inactive, CCT chaperon mod inactive, VDR inhibitor inactive, Mm-Cpn inhibitor inactive, Sfp inh inactive and PLK1 PBD block inactive.
